Screens as filed in PubChem.
Mcl1 Bid PPI: Mcl-1/Bid interaction inhibition; inhibition, % at 21.7 µM; Q07820; actives 0.97% (n = 220,000); TR-FRET Mcl-1/Bid-Dy647 peptide binding, 1536-well;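 active = compounds that cut the binding signal by more than half at the single screening dose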;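 also: His-tagged Mcl-1 with europium anti-His antibody binding Bid BH3 peptide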
14-3-3 Bad PPI: disrupts binding of bovine 14-3-3 zeta to phospho-Bad peptide; P63103; TR-FRET 14-3-3zeta/Dy647-pBad peptide displacement, 1 h; inhibition, % at 21.7 µM; actives 0.71% (n = 220,000);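 active = inhibition above about 70%, limit read from the data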
Mcl1-Noxa inh: disrupts binding of human Mcl-1 to Noxa peptide | inhibition, % at 21.7 µM | Q07820 | actives 1.5% (n = 220,000) | TR-FRET Mcl-1/Noxa peptide binding, 2 h;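 active = compounds that cut the protein-peptide binding signal by more than 50% relative to plate controls in a single-dose test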;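 also: His-tagged Mcl-1 with rhodamine Noxa BH3 peptide and terbium anti-His antibody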
eIF4E 4G PPI: inhibitors of eIF4E and eIF4G interaction in translation initiation | P63073+Q04637 | TR-FRET eIF4E-eIF4GI(517-606) binding, 2 h | inhibition, % at 21.7 µM | actives 0.37% (n = 220,000) | AID 782;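 active = inhibition above about 30%, limit read from the data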
Target sequence (P63073 whole entry, looked up): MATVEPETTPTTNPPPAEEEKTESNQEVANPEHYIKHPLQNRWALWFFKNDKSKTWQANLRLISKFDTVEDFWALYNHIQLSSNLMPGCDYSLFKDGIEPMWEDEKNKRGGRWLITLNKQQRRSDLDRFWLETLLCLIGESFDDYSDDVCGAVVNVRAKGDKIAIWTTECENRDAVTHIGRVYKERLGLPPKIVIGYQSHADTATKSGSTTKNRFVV
Target sequence (Q04637 whole entry, looked up): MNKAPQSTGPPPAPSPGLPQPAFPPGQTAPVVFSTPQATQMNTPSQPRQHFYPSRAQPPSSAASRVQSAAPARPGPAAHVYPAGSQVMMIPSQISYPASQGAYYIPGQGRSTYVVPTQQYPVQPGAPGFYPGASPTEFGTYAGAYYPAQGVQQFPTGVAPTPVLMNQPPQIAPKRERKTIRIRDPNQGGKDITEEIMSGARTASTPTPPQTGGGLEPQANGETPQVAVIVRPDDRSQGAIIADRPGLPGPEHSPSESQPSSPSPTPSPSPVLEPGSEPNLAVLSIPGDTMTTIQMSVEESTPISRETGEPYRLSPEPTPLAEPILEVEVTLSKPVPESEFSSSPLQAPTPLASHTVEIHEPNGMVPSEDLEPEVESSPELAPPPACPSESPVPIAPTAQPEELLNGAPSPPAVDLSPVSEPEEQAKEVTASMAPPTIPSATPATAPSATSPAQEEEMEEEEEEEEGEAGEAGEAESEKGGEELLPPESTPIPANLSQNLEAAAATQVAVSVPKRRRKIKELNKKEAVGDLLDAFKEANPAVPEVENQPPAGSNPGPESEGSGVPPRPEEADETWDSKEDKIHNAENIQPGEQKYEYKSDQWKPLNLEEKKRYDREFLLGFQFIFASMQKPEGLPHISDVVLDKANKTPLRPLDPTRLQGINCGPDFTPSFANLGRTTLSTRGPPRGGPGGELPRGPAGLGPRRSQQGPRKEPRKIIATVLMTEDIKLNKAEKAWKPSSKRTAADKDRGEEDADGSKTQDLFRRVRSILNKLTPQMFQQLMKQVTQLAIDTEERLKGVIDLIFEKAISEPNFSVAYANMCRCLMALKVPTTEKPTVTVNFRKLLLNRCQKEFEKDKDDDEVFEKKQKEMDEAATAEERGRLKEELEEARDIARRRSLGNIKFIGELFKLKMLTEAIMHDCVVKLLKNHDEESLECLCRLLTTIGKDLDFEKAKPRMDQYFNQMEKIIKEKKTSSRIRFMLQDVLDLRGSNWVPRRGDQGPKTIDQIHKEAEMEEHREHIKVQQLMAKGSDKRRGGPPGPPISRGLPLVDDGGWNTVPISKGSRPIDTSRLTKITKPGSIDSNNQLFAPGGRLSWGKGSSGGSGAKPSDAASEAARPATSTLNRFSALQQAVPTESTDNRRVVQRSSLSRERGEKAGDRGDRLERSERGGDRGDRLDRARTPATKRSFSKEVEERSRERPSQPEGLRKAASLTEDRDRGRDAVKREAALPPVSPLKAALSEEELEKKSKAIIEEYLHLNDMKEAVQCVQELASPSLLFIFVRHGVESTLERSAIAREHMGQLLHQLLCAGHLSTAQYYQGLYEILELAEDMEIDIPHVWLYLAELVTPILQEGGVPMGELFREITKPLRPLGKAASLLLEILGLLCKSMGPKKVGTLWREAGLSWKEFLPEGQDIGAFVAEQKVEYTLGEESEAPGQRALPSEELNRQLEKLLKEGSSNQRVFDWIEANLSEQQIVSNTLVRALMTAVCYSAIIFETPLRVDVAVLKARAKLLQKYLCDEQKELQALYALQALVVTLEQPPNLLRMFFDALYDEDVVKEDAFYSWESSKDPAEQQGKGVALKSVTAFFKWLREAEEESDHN
Pf gametocyte: P. falciparum stage V gametocyte viability inhibition; P. falciparum stage V gametocytes, ATP luminescence, 24 h; inhibition, % at 10.9 µM; actives 0.065% (n = 150,000); AID 743093;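 active = inhibition above the mean plus 3 SD of compounds within the control limits, set per campaign, cut at about 38% in these data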
Mcl-1 Bim block: disrupts Bim peptide binding to human Mcl-1 | Q07820 | Bead-based flow cytometry, Bim peptide-Mcl-1 binding | inhibition, % at 10 µM | actives 0.1% (n = 190,000); in the data active = inhibition above about 40%
Hits are given with their value; n = inactive; x = no result given; [ ] = another dose, or the depositor's remark. Most compounds without a hit are left out; they make up all but 2.7% or so of the library.

SMILES	Mcl1 Bid PPI	14-3-3 Bad PPI	Mcl1-Noxa inh	eIF4E 4G PPI	Pf gametocyte	Mcl-1 Bim block
Cc1nc(C)c(NC(=O)OC(C)C)cc1NC(=O)OC(C)C	n	n	n	n	n	n
COCCN1CCn2c(nc3cc(NC(=O)Cn4nc(C)c5ccccc5c4=O)ccc32)C1	n	n	66	n	n	x
COc1cc(/C=C2/SC(=S)NC2=O)ccc1OS(=O)(=O)c1ccc(C)cc1	82	n	98	n	x	n
CN(C)C(=O)/C(C#N)=C\c1cc(Br)c(Sc2ccc(Cl)cc2)o1	100	n	n	n	x	n
COc1ccc2nc(SCC(=O)NC(C)C)[nH]c2c1	n	79.7	n	n	n	n
O=C(c1ccccc1)c1ccc(OCCCN2CCCC2)cc1	n	n	n	n	n	n
CC(C)[C@@H]1C=C(C(=O)O)O[C@H](OCCCCO)C1	n	n	n	97.4	x	x
CC1C(=O)Nc2ccccc2N1C(=O)c1ccccc1 (configuration not stated)	n	n	n	n	n	n
CNc1nnc(-c2cc3cc(Cl)ccc3oc2=O)s1	n	n	64	n	n	n
O=C1CCCC2=C1C(c1ccc(O)c(O)c1)Nc1ccc3ncccc3c12 (configuration not stated)	n	n	77	n	x	n
c1ccc(-c2nnc(OCC3CCCO3)c3ccccc23)cc1 (configuration not stated)	n	n	n	n	n	n
CC(=O)Oc1ccc(-c2csc(Nc3ccc(S(N)(=O)=O)cc3)n2)cc1	n	n	n	n	n	n
Cc1ccc(N2C(=O)CC(Cn3nc(C)cc3C)C2=O)cc1 (configuration not stated)	91.1	x	n	x	x	n
CN(c1ccccc1)c1ccc(/C=N/N2CCOCC2)cc1	n	n	n	n	n	n
CC(C)Sc1nc(N)c2c3c(sc2n1)CN(C)CC3	n	n	58	n	x	n
Cc1ccc(C(C)C)c(OCc2ccc(C(=O)N/N=C/c3ccc(C(=O)O)cc3)cc2)c1	n	n	n	n	n	x
O=C(O)c1ccccc1NS(=O)(=O)c1ccccc1C(F)(F)F	n	n	53	n	n	n
O=C(O)c1cc(CN2CCOCC2)oc1-c1ccccc1	n	76	n	n	n	n
COc1ccc(C(=O)/C=C/C(=O)N(CC(=O)NC2CCCCC2)CC2CCCO2)c(O)c1 (configuration not stated)	n	n	68	n	n	n
Cc1nn(Cc2ccc(F)cc2)c2sc(C(=O)Nc3ccc(N4CCOCC4)cc3N3CCOCC3)cc12	n	n	76	n	x	n
CCOc1c(Cl)cc(Cl)cc1CNCCNCCO	n	72	n	n	x	n
CC1CCN(C(=O)C2CCC(C)(C(=O)O)C2(C)C)CC1 (configuration not stated)	n	n	n	n	x	n
CC(=O)Nc1ccc(S(=O)(=O)NCC(CCC(=O)O)C(F)(F)F)cc1 (configuration not stated)	n	n	60	n	n	n
C#CCOCCOCCOCCNc1nc(N2CCN(C(=O)[C@H](CCCCN)n3cc([C@@H](N)CO)nn3)CC2)nc(N2CCN(C(=O)[C@H](Cc3cc4ccccc4[nH]3)n3cc([C@@H](N)CC(C)C)nn3)CC2)n1	53.5	n	n	n	x	n
CC(=O)NCCNC(=O)c1ccc(CSc2ccc(Cl)cc2)cc1	n	n	n	n	n	n
SMILES	Mcl1 Bid PPI	14-3-3 Bad PPI	Mcl1-Noxa inh	eIF4E 4G PPI	Pf gametocyte	Mcl-1 Bim block
Clc1ccc(Sc2oc(/C=N/n3cnnc3)cc2Br)cc1	n	n	n	n	n	n
O=C(CSc1ccc2c(c1)OCCO2)Nc1cccnc1	n	n	n	n	n	n
Cc1ccc(S(=O)(=O)CC(N)=O)cc1	n	n	n	n	n	n
O=C(CNS(=O)(=O)c1c(Cl)cccc1Cl)OCc1csc(-c2ccccc2)n1	n	n	n	n	n	n
CC(=O)Nc1ccc(NC(=O)C2(C)CC2(Cl)Cl)cc1 (configuration not stated)	n	n	n	n	n	n
Cc1cc(C)cc(NS(=O)(=O)c2ccc3c(c2)c(=O)n(C)c(=O)n3C)c1	n	n	n	n	n	n
CC(C)(CO)NC(=O)C(c1ccccc1)c1ccccc1	n	n	n	n	x	n
COc1ccc(S(=O)(=O)/N=C2/C=CC(=O)C(C)=C2C)cc1	n	n	67.0	n	x	n
COc1cc(-c2nc3ccccn3c2/N=C/c2ccccc2)ccc1O	n	n	n	n	x	n
CSc1ncc(Cl)c(C(=O)Nc2ccccc2Cl)n1	n	n	n	n	n	n
CC(=O)Nc1ccc(N2CCCCC2)c(C(=O)Nc2cccc(C)c2)c1	n	n	n	43	n	n
